# Unmarked numbers belong to inactive results. Records with an inconclusive call do not appear. Entries that show only a call come without a potency. The source made the active and inactive calls. Unless noted, calls follow the shape of the dose curve; as a rule, active = well fitted curve in the direction sought with a large enough effect in the repeat runs; inconclusive = weak or mixed curves; inactive = no such curve, though single readings can be large; an effect the other way counts as inactive or inconclusive.
# Columns and labels:
# [1] = biological target: Thyrotropin-releasing hormone receptor (Homo sapiens) (UniProt P34981); experiment: qHTS assay to identify small molecule agonists of the thyrotropin-releasing hormone receptor (TRHR) signaling pathway (AID 1346891; calls by dose curve; also: series mostly up to about 58 µM)
# Thyrotropin-releasing hormone receptor (Homo sapiens), sequence (P34981 whole entry, looked up): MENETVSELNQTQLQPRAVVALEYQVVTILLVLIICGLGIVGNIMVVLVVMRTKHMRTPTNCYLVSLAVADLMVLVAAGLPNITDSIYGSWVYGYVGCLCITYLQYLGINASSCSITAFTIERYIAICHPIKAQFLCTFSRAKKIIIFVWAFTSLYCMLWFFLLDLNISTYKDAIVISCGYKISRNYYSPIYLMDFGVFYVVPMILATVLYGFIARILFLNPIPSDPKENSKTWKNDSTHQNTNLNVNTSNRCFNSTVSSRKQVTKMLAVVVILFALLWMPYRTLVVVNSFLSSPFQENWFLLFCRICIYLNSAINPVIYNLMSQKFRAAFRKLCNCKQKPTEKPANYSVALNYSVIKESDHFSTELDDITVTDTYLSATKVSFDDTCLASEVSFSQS
# In short: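 Readout was intracellular calcium fluorescence in TRHR-Hek293 cells. Cells were incubated 18 h, dye-loaded 2 h at 37 °C, and treated with compound in agonist mode.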
# [2] = Human pregnane X receptor (PXR) small molecule agonists, qHTS cell viability counter screen (AID 1346977); also: nearly all actives have a fitted effect of over 50% in size; also: potency is read from the fitted curve at half-maximal effect
# In short: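 In each well, the PXR reporter HepG2 line was checked for viability: CellTiter-Fluor reagent added 23hr post-dosing, fluorescence read after 1hr incubation at 37C.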
# [3] = Caspase-3/7 induction in HepG2 cells by small molecules, qHTS assay (AID 1346978); also: nearly all actives have a fitted effect of over 15% in size
# In short: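 Wild-type HepG2 cells (2,000/well) were settled 5 h at 37 C, 5% CO2, then exposed to compounds in DMSO for 17 h. Caspase-3/7 activity was read by luminescence 30 min after adding Caspase-Glo 3/7 reagent at room temperature.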
# [4] = Caspase-3/7 induction in CHO-K1 cells by small molecules, qHTS assay (AID 1346980); also: nearly all actives have a fitted effect of over 15% in size
# In short: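 Wild-type cells were seeded at 1,500 per well and settled 5 hr at 37 C, 5% CO2, then exposed to DMSO-dissolved compounds for 17 hr. Caspase-Glo 3/7 reagent was added, and luminescence was read after 30min at room temperature.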
# [5] = Caspase-3/7 induction in HepG2 cells by small molecules, qHTS cell viability counter screen (AID 1346981); also: series mostly up to about 92 µM; nearly all actives have a fitted effect of over 30% in size
# In short: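 Fluorescence read-out of live-cell protease activity (CellTiter-Fluor) after 1 hr with reagent. This was measured in the same wells as the caspase-3/7 luminescence, on HepG2 cells exposed to DMSO-dissolved compounds for 16 hr at 37 C.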
# [6] = biological target: Nuclear receptor subfamily 1 group I member 2 (Homo sapiens) (UniProt O75469); experiment: Human pregnane X receptor (PXR) small molecule agonists, qHTS assay (AID 1346982); also: nearly all actives have a fitted effect of over 35% in size; also: potency is read from the fitted curve at half-maximal effect
# Nuclear receptor subfamily 1 group I member 2 (Homo sapiens), sequence (O75469 whole entry, looked up): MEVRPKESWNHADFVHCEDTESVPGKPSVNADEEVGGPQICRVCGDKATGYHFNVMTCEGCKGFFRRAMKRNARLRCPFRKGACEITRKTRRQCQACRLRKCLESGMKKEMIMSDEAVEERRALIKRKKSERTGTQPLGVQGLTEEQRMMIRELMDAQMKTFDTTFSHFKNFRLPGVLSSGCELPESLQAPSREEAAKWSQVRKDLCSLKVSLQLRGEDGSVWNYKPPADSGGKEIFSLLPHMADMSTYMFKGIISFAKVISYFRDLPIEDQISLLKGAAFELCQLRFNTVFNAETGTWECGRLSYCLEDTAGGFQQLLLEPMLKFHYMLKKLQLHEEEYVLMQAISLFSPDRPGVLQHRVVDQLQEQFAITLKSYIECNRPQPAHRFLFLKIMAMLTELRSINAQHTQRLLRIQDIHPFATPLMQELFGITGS
# In short: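 HepG2 PXR-Luc reporter line, 5% charcoal-stripped FBS; 5 hr pre-incubation, compound (DMSO) 24 hr at 37 C/5% CO2; ONE-Glo 30 min RT; luminescence read-out.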
# [7] = biological target: Acetylcholinesterase (Homo sapiens) (UniProt P22303); experiment: Acetylcholinesterase (AChE) small molecule antagonists: colormetric cell-based qHTS assay (AID 1347395; calls by dose curve; also: nearly all actives have a fitted effect of over 30% in size; also: potency is read from the fitted curve at half-maximal effect)
# Acetylcholinesterase (Homo sapiens), sequence (P22303 whole entry, looked up): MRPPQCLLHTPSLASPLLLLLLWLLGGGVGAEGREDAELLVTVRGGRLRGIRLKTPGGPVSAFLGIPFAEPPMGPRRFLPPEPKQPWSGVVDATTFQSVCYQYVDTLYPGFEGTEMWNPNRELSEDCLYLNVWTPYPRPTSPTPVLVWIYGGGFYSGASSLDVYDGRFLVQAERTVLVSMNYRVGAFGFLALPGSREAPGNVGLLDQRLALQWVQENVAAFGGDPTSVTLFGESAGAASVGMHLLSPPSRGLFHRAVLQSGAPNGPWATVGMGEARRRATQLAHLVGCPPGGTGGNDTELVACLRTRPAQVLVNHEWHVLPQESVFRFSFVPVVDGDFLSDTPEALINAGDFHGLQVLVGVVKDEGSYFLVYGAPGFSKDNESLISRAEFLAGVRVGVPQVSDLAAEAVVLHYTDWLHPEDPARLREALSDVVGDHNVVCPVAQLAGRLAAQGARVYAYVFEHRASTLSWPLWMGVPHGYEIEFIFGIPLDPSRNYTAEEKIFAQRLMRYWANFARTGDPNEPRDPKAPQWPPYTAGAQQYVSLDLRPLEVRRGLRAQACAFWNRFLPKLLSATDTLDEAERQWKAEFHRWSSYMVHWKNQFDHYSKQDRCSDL
# In short: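 After overnight attachment at 37 C, SH-SY5Y cells get 30 min compound exposure; detection cocktail (acetylthiocholine, DTNB) then incubates 90 min at 37 C, and absorbance reflects AChE-generated thiocholine.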
# [8] = biological target: Acetylcholinesterase (Homo sapiens) (UniProt P22303); experiment: Acetylcholinesterase (AChE) small molecule antagonists: enzyme-based qHTS assay (AID 1347397; calls by dose curve; also: nearly all actives have a fitted effect of over 55% in size; also: potency is read from the fitted curve at half-maximal effect); details: Potency: AChE enzyme activity inhibition
# In short: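 Tox21 library chemicals are tested in qHTS format against recombinant human AChE. The enzyme, dispensed at 50 mU/mL, sits with compound for 30 min at room temperature. A DTNB–acetylthiocholine cocktail follows, and colour is read after 10 min.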
# [9] = biological target: Acetylcholinesterase (Homo sapiens) (UniProt P22303); experiment: Acetylcholinesterase (AChE) small molecule antagonists: fluorescence cell-based qHTS assay (AID 1347398; calls by dose curve; also: nearly all actives have a fitted effect of over 50% in size; also: potency is read from the fitted curve at half-maximal effect); details: Potency: AChE activity
# In short: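 Cellular AChE inhibition: SH-SY5Y cells treated with test chemical for 30 min at 37 C, then acetylthiocholine hydrolysis followed over 40 min at room temperature via thiocholine-reactive Thiolite Green fluorescence (490/520 nm).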
# [10] = biological target: Acetylcholinesterase (Homo sapiens) (UniProt P22303); experiment: Acetylcholinesterase (AChE) small molecule antagonists: enzyme-based qHTS assay with human liver microsomes (AID 1347399; calls by dose curve; also: nearly all actives have a fitted effect of over 60% in size; also: potency is read from the fitted curve at half-maximal effect); details: Potency: qHTS inhibition
# In short: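 Recombinant human AChE (50 mU/mL in the enzyme mix) and human liver microsomes (0.25 mg/mL final) were preincubated with compound and NADPH (0.25 mg/mL final) for 30 min at 37 C. Acetylthiocholine/DTNB was then added; thiocholine was read colorimetrically after 10 min at room temperature.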
# [11] = biological target: Cytochrome P450 1A2 (Homo sapiens) (UniProt P05177); experiment: Cytochrome P450 Family 1 Subfamily A Member 2 (CYP1A2) small molecule antagonists: luciferase reporter qHTS assay (AID 1671199); also: series mostly up to about 120 µM; nearly all actives have a fitted effect of over 50% in size
# Cytochrome P450 1A2 (Homo sapiens), sequence (P05177 whole entry, looked up): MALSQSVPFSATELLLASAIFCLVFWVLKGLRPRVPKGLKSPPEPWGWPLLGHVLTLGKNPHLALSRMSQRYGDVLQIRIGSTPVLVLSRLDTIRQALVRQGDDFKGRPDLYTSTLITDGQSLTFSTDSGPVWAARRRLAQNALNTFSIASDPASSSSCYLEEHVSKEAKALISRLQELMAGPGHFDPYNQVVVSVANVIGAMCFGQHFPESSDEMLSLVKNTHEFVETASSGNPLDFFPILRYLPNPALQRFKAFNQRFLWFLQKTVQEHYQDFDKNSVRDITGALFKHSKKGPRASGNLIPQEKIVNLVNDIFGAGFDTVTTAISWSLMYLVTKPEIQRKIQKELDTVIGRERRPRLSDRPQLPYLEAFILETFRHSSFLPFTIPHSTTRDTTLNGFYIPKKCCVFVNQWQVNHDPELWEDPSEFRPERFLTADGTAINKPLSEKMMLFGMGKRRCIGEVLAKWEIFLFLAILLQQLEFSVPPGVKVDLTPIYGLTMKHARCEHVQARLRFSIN
# In short: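 Luminescence readout (relative luminescence units) after luciferin detection reagent, 20 min RT. Preceded by 1 h room-temperature CYP1A2 reaction with NADPH regeneration solution following 10 min compound preincubation with enzyme and proluciferin substrate. Furafylline positive control.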
# [12] = biological target: Voltage-gated inwardly rectifying potassium channel KCNH2 (Homo sapiens) (UniProt Q12809); experiment: Human Ether-a-go-go-Related Gene (hERG) channel small molecule antagonists: fluorescence cell-based qHTS assay (AID 1671200); also: nearly all actives have a fitted effect of over 50% in size; also: potency is read from the fitted curve at half-maximal effect
# In short: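 In this thallium-flux screen, overnight-cultured U2OS cells bearing the channel are dye-loaded in darkness for an hour, rested 10 min at room temperature, and then monitored kinetically at 480/540 nm for two minutes post-stimulus.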
# [13] = biological target: Cytochrome P450 3A4 (Homo sapiens) (UniProt P08684); experiment: Cytochrome P450 Family 3 Subfamily A Member 4 (CYP3A4) small molecule antagonists: luciferase reporter qHTS assay (AID 1671201); also: nearly all actives have a fitted effect of over 50% in size; also: potency is read from the fitted curve at half-maximal effect
# Cytochrome P450 3A4 (Homo sapiens), sequence (P08684 whole entry, looked up): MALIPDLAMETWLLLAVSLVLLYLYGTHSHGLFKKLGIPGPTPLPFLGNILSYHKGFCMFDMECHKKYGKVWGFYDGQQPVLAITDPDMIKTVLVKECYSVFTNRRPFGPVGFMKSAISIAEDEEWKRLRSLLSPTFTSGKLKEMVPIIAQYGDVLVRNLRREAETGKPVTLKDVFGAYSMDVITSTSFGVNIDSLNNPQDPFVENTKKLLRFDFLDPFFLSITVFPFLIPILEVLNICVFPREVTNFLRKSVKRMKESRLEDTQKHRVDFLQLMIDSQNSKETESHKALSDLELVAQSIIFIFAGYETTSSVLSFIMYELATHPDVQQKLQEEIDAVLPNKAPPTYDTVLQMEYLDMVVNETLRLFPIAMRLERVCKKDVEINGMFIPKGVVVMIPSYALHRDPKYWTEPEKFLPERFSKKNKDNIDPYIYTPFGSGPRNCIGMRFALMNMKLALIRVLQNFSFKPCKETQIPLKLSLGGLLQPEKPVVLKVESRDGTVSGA
# In short: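 CYP3A4 activity was followed with a P450-Glo proluciferin substrate. Test compounds in DMSO were preincubated 10 min; NADPH regeneration then ran 1 h, and light output was read 20 min after detection reagent.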
# [14] = biological target: Cytochrome P450 2C19 (Homo sapiens) (UniProt P33261); experiment: Cytochrome P450 Family 2 Subfamily C Member 19 (CYP2C19) small molecule antagonists: luciferase reporter qHTS assay (AID 1671197); also: nearly all actives have a fitted effect of over 65% in size; also: potency is read from the fitted curve at half-maximal effect
# Cytochrome P450 2C19 (Homo sapiens), sequence (P33261 whole entry, looked up): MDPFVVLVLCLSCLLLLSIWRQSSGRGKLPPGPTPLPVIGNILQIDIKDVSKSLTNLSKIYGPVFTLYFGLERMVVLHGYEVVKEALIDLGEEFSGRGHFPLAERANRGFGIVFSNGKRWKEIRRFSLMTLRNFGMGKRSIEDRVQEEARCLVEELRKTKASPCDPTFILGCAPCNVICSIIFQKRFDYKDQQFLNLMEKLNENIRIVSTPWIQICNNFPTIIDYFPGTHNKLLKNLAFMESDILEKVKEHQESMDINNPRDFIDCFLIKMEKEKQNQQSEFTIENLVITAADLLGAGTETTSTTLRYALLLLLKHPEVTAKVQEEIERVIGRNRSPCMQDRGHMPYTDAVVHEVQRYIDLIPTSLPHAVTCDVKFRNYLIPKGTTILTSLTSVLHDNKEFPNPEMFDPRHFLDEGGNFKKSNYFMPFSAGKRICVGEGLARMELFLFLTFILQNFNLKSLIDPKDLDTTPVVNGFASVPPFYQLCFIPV
# In short: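 Inhibition of CYP2C19 was scored from loss of luminescence in a P450-Glo proluciferin substrate assay, NADPH-started and run 1 h at 37C, with ketoconazole as positive control.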
# [15] = biological target: Cytochrome P450 2C9 (Homo sapiens) (UniProt P11712); experiment: Cytochrome P450 Family 2 Subfamily C Member 9 (CYP2C9) small molecule antagonists: luciferase reporter qHTS assay (AID 1671198); also: nearly all actives have a fitted effect of over 50% in size; also: potency is read from the fitted curve at half-maximal effect
# Cytochrome P450 2C9 (Homo sapiens), sequence (P11712 whole entry, looked up): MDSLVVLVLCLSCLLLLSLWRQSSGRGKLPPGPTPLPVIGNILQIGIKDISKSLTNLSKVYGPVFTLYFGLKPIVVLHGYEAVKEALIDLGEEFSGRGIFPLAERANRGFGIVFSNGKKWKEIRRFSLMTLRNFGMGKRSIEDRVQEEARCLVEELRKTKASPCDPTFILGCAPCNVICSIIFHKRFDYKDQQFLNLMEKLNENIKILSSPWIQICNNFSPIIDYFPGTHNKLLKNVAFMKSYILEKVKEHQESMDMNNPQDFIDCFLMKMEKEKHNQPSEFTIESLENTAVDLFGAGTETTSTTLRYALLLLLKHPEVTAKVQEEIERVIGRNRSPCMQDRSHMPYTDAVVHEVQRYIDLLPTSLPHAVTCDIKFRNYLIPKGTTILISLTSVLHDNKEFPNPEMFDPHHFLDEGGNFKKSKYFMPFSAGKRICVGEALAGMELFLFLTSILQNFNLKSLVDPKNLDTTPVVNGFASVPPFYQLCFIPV
# In short: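 CYP2C9 activity was measured with a P450-Glo proluciferin substrate. Enzyme–substrate mix was held with compound for 10 min at room temperature, then NADPH regeneration solution was added for 1 h at 37C. Luciferin product was read as luminescence.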
# [16] = Caspase-3/7 induction in CHO-K1 cells by small molecules, qHTS cell viability counter screen (AID 1346979); also: nearly all actives have a fitted effect of over 35% in size; also: potency is read from the fitted curve at half-maximal effect
# In short: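 Following a 5hr settling period, CHO-K1 cells at 1,500 per well received DMSO-dissolved compounds. Cell viability was quantified 16hr later by CellTiter-Fluor fluorescence, measured after 1hr with reagent at 37C.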
# [17] = biological target: Cytochrome P450 2D6 (Homo sapiens) (UniProt P10635); experiment: Cytochrome P450 Family 2 Subfamily D Member 6 (CYP2D6) small molecule antagonists: luciferase reporter qHTS assay (AID 1671196)
# Cytochrome P450 2D6 (Homo sapiens), sequence (P10635 whole entry, looked up): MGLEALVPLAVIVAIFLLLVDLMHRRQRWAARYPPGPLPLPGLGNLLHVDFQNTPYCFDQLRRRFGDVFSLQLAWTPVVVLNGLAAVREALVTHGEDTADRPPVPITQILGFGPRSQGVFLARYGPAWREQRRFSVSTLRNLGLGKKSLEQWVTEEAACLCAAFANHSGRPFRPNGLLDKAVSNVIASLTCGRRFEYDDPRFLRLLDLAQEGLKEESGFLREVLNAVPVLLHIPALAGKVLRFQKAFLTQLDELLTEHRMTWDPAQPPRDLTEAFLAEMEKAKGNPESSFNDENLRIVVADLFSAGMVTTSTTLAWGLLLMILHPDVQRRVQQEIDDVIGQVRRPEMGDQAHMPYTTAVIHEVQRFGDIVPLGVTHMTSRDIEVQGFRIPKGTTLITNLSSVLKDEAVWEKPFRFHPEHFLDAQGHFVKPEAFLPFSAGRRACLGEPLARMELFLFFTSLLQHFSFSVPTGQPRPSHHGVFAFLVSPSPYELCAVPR
# In short: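 Luminogenic proluciferin substrate, CYP2D6 enzyme; 10 min RT preincubation with compound, NADPH regeneration system added, 1 h RT. Stop/detection reagent, 20 min RT, luminescence read (RLU). Signal proportional to CYP activity.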
# [18] = biological target: Nuclear receptor subfamily 1 group I member 2 (Homo sapiens) (UniProt O75469); experiment: CYP3A4 induction through human pregnane X receptor (PXR) by small molecules, qHTS assay (AID 1346984); also: nearly all actives have a fitted effect of over 40% in size
# In short: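 HepG2-derived DPX-2 line carrying PXR plus a CYP3A4-promoter luciferase reporter; cells plated 5 hr, compound-exposed 24 hr at 37C. CYP3A4 activity probed with 3uM (final) Luciferin-IPA for 3hr, then luciferase read after One-Glo.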
# [19] = biological target: Nuclear receptor subfamily 1 group I member 2 (Homo sapiens) (UniProt O75469); experiment: Human pregnane X receptor (PXR) activation by small molecules, qHTS assay (AID 1346985); also: nearly all actives have a fitted effect of over 40% in size
# In short: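 DPX-2 cells (HepG2 co-transfected with a PXR response element and a CYP3A4-promoter luciferase construct) were seeded at 2,000 per well, rested 5 hr at 37C, then exposed to DMSO-dissolved compounds for 24 hr. Activation was read as luciferase luminescence.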
Compound,Potency [1],Potency [2],Potency [3],Potency [4],Potency [5],Potency [6],Potency [7],Potency [8],Potency [9],Potency [10],Potency [11],Potency [12],Potency [13],Potency [14],Potency [15],Potency [16],Potency [17],Potency [18],Potency [19]
CN1C[C@H](CNC(=O)OCc2ccccc2)C[C@@H]2c3cccc4c3c(cn4C)C[C@H]21,inactive,26.6 µM (active),inactive,inactive,inactive,inactive,3.47 µM (active),7.76 µM (active),0.871 µM (active),30.9 µM (active),inactive,3.38 µM (active),inactive,,,,,,
O=C(C(Cl)(Cl)Cl)C(Cl)(Cl)Cl,inactive,inactive,inactive,inactive,inactive,inactive,inactive,inactive,inactive,inactive,,inactive,inactive,inactive,inactive,,,,
C=CC(=O)OCCCCO,inactive,inactive,inactive,inactive,,inactive,inactive,inactive,inactive,inactive,,inactive,inactive,inactive,inactive,54.5 µM (active),inactive,,
CCCCCC[N+](=O)[O-],inactive,inactive,inactive,inactive,inactive,,,,,,,inactive,,,,inactive,,,
NCCCNCCCN,inactive,inactive,inactive,inactive,inactive,,,,,,,inactive,,,,inactive,,,
CC(O)(CS(=O)(=O)c1ccc(F)cc1)C(=O)Nc1ccc(C#N)c(C(F)(F)F)c1 (centres undefined),inactive,inactive,inactive,inactive,inactive,31.8 µM (active),,inactive,inactive,inactive,inactive,inactive,2.33 µM (active),3.69 µM (active),13.1 µM (active),,,inactive,inactive
CCOc1nc(F)cc2nc(S(=O)(=O)Nc3c(Cl)cccc3Cl)nn12,inactive,inactive,inactive,inactive,,inactive,inactive,inactive,inactive,,inactive,inactive,,inactive,71 µM (active),inactive,inactive,,
N#Cc1cc(I)c(O)c(I)c1,inactive,43.3 µM (active),inactive,inactive,,54.5 µM (active),inactive,inactive,inactive,inactive,,inactive,inactive,,,68.6 µM (active),inactive,,
